DT40 TDP1 CPT – DT40-hTDP1 cell growth loss with CPT. chicken DT40 Tdp1-/-;hTDP1 cells + 20 nM CPT, ATP luminescence, 48 h. Potency, µM (doses to about 46.2 µM), inactives show top-dose activity change, negative = growth inhibition, hits mostly inhibitors. 420,000 tested, 12% active; further: nearly all actives have a fitted effect of over 55% in size
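Chicken DT40 Tdp1-/- cells complemented with human TDP1, 400 cells/well, exposed to compounds plus 20 nM camptothecin for at least 48 h at 37 C; viability read as ATP content by CellTiter-Glo luminescence.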
VP16 counter – Gal4-VP16 reporter inhibition counter-screen; Drosophila S2 Gal4-VP16 UAS-luciferase, luminescence, 20 h; Potency, µM (titrated, usually from 53.6 µM), for the others: top-dose activity, negative = inhibition, hits mostly inhibitors; 310,000 tested, 3.5% active;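 further: Gal4-VP16 expression switched on by copper sulfate through the metallothionein promoter; nearly all actives have a fitted effect of over 50% in size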
RORg inh – ROR gamma (mouse) transcription inhibition. P51450. Drosophila S2 Gal4-RORgamma UAS-luciferase reporter, 20 h. Potency, µM (top dose mostly 53.6 µM), without a hit: top-dose activity change, negative = inhibition, usual class: inhibitors. 310,000 tested, 5.4% active; further: nearly all actives have a fitted effect of over 60% in size
Target sequence (P51450 whole entry, looked up, the tested form may be a part): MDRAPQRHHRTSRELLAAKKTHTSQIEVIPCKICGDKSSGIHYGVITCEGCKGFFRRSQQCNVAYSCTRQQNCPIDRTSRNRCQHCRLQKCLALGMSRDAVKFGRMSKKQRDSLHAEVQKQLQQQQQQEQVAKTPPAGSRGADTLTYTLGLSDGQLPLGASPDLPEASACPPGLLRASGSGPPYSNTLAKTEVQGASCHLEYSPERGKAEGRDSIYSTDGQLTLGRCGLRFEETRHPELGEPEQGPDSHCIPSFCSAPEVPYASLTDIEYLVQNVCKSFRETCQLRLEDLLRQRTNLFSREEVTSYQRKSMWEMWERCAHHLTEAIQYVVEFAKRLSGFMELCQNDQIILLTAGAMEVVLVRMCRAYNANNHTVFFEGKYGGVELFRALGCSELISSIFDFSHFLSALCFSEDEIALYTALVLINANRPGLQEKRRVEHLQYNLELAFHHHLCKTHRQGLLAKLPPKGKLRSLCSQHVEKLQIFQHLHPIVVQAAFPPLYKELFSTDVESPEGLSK
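Schneider cells (Drosophila), stable Gal4 DBD–ROR gamma + UAS-luc; 1 hr cmpd preincubation; Cu2+ induction 700 uM final; 20 hr ambient; luminescence.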
12-LOX inh – blocks human arachidonate 12S-lipoxygenase; Potency, µM (titrated, usually from 108 µM), for the others: top-dose activity change, negative = inhibition, most hits filed as inhibitors; P18054; AID 1671190; 580,000 tested, 1.1% active; purified 12hLO, xylenol orange hydroperoxide absorbance
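Hydroperoxide product was detected by ferrous iron/xylenol orange as the 573 to 405 nm absorbance ratio. Arachidonic acid at 40 uM (final) was turned over for 30 min at room temperature by 150 nM human 12hLO, pH 7.0 Hepes buffer, after 15 min compound preincubation.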
DT40 TDP1 no CPT – qHTS for Inhibitors of human tyrosyl-DNA phosphodiesterase 1 (TDP1): qHTS in cells in absence of CPT | DT40 Tdp1-/- hTDP1 cells, no CPT, ATP luminescence, 48 h | Potency, µM (highest dose often 46.2 µM), for the others: top-dose activity change, negative = growth inhibition, usual class: inhibitors | 420,000 tested, 15% active | AID 686978, 2013; further: nearly all actives have a fitted effect of over 55% in size
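Seeded 400 DT40-hTDP1 cells/well (vehicle DMSO, no 20 nM CPT); pinned compounds; ≥48 hr at 37 °C; CellTiter-Glo luminescence as viability measure.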
ELG1 repair inh – inhibitors of ELG1-dependent DNA repair in HEK293T cells | HEK293T ELG1-luciferase reporter, luminescence, 16 h; DNA damage induced by 5-fluorouridine | 330,000 tested, 2.3% active | AID 504467 | Potency, µM (highest dose often 46.1 µM), for inactives: top-dose activity change, negative = inhibition, actives largely listed as inhibitors; further: nearly all actives have a fitted effect of over 55% in size
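Step one: seed 2,000 cells per well. Step two: pin-transfer compound or DMSO alongside 5-fluorouridine. Step three: incubate 16 hr, 37 °C, 5% CO2. Step four: add ONE-Glo, wait 30 min, read luminescence.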
* marks the source's active call; other numbers are inactive results; ! = a repeat was not active; [ ] = remark or other dose. Rows were chosen to be rich in hits. Some 15% of all compounds tested hit in one or more screens of this group. The call rests on the fitted dose curve; in most records, active means well fitted curve in the direction sought with a large enough effect; inconclusive means small, poorly fitted or top-dose-only effect, or another doubt; inactive means no such curve, though single readings can be large; an effect the other way counts as inactive or inconclusive. On the % scale 0 is the no-effect control and ±100 the full control effect; potency means the concentration at half of the fitted maximal effect.

For C#CCOCCOCCOCCNc1nc(N2CCN(C(=O)Cn3cc(CCCN=C(N)N)nn3)CC2)nc(N2CCN(C(=O)[C@H]([C@@H](C)CC)n3cc(CCCCN)nn3)CC2)n1 the results were DT40 TDP1 CPT -26.5%, 12-LOX inh 1.3%, DT40 TDP1 no CPT -6.3% and ELG1 repair inh inconclusive.
`O=C(O)c1nn(Cc2csc(-c3ccccc3)n2)c(=O)c2ccccc12` gave DT40 TDP1 CPT inconclusive, VP16 counter -18.8%, RORg inh 0.6%, 12-LOX inh 5.7%, DT40 TDP1 no CPT 11.6µM* and ELG1 repair inh 24.0%.
`COc1ccccc1Nc1c2c(nc3ccc(NC(=O)c4ccc(OC)c(OC)c4)cc13)CCCC2` gave DT40 TDP1 CPT 23.1µM*, 12-LOX inh inconclusive and DT40 TDP1 no CPT 14.6µM*.
`Cc1ccc(-n2ncc3c(N4CCCC(C)C4)ncnc32)c(C)c1` (centres undefined) gave DT40 TDP1 CPT 8.2µM*, VP16 counter -9.3%, RORg inh 12.3%, 12-LOX inh 5.2%[57.4 µM], DT40 TDP1 no CPT 7.31µM* and ELG1 repair inh inconclusive.
COc1ccc(NC(=O)C2CC(=O)N(Cc3ccccc3)C2)cc1S(=O)(=O)N1CCCCC1 (centres undefined) was read as 12-LOX inh -1.4%.
`CCCCSc1nc2sc3c(c2c(=O)n1-c1ccccc1)CCN(C)C3` gave DT40 TDP1 CPT 9.2µM*, VP16 counter 1.1%, RORg inh 6.5%, 12-LOX inh inconclusive, DT40 TDP1 no CPT 7.31µM* and ELG1 repair inh inconclusive.
`COC(=O)C1=C(C(=O)OC)[C@@H]2N(Cc3ccccc3)c3ccccc3[C@@]23C[C@@H](C(=O)OC)N(C(=O)c2cc(C)oc2C)C3=N1` gave DT40 TDP1 CPT 23.1µM*, 12-LOX inh inconclusive and DT40 TDP1 no CPT 18.4µM*.
`Cc1ccc(N2CC(NC(=O)c3cccc(CCC(C)(C)O)c3)CC2=O)cc1` (centres undefined) gave 12-LOX inh 68.6%.
Screening Nc1nc(SCC(=O)NCc2ccc(Cl)cc2)n[nH]1 returned 12-LOX inh -4.7%.
For Cn1c(=S)c2[nH]c(SCCN)nc2n(C)c1=O the results were DT40 TDP1 CPT 5.8µM*, 12-LOX inh inconclusive and DT40 TDP1 no CPT 5.8µM*.
Cc1ccc(C(=O)Nc2ccc(C(=O)O)cc2)cc1C was read as 12-LOX inh -23.1%.
`CCOc1ccc(Nc2nc3ccccc3n3cnnc23)cc1` gave DT40 TDP1 CPT inconclusive, VP16 counter -4.1%, RORg inh 0.5%, 12-LOX inh 5.5%, DT40 TDP1 no CPT 23.1µM* and ELG1 repair inh inconclusive.
`CS(=O)(=O)NNC(=O)c1cc2cc3ccccc3nc2s1` gave DT40 TDP1 CPT -5.2%, VP16 counter -21.0%, RORg inh -10.6%, 12-LOX inh -1.4%, DT40 TDP1 no CPT -19.0% and ELG1 repair inh 14.1%.
`CC1(C)CC(N=c2cc(-c3ccccc3)oc3ccc(Cl)cc23)CC(C)(C)N1` gave DT40 TDP1 CPT 5.17µM*, VP16 counter inconclusive, RORg inh inconclusive, 12-LOX inh inconclusive, DT40 TDP1 no CPT 5.8µM* and ELG1 repair inh inconclusive.
`O=C(NCCC(F)(F)F)C1Cc2c(-c3ccc(Cl)cc3)ccnc2O1` (centres undefined) gave DT40 TDP1 CPT inconclusive, 12-LOX inh -23.9% and DT40 TDP1 no CPT inconclusive.
CCOc1ccc(NS(=O)(=O)c2cc(NC(=O)C3CC3)ccc2C)cc1Br was read as DT40 TDP1 CPT inconclusive, 12-LOX inh -22.3%, DT40 TDP1 no CPT 20.6µM* and ELG1 repair inh -4.0%.
Screening COc1ccc(CCCc2nnc(SCC(=O)Nc3cc(F)ccc3C)o2)cc1 returned DT40 TDP1 CPT inconclusive, 12-LOX inh -12.2% and DT40 TDP1 no CPT 11.6µM*.
Cc1n[nH]c(C)c1CCCCOc1ccccc1F was read as DT40 TDP1 CPT -28.3%, VP16 counter inconclusive, RORg inh inconclusive, 12-LOX inh 0.0%, DT40 TDP1 no CPT inconclusive and ELG1 repair inh 1.6%.
Screening COc1ccccc1Nc1nc(N)nc(-c2oc3ccccc3c2C)n1 returned DT40 TDP1 CPT 8.2µM*, VP16 counter -1.0%, RORg inh 1.4%, 12-LOX inh 0.0%, DT40 TDP1 no CPT inconclusive and ELG1 repair inh 10.9%.
CN(Cc1ccccc1)C(=O)c1cc(-c2cccc(Cl)c2)n[nH]1 was read as 12-LOX inh -1.9%.
For COC(=O)[C@@]12C[C@@H](CC(=O)N3CCN(C(=O)c4ccco4)CC3)C(=O)N(Cc3ccco3)C1=CCC(C)(C)C2 the results were DT40 TDP1 CPT inconclusive, 12-LOX inh 9.3% and DT40 TDP1 no CPT inconclusive.
CCOCCCn1c(=NC(=O)c2ccco2)c(C(=O)OCC)cc2c(=O)n3cccc(C)c3nc21 was read as DT40 TDP1 CPT 16.4µM*, VP16 counter -10.0%, RORg inh -6.2%, 12-LOX inh -22.4%, DT40 TDP1 no CPT 11.6µM* and ELG1 repair inh inconclusive.
Screening COc1ccc(CN2CCN(C/C=C/c3ccccc3)CC2)cc1OC returned 12-LOX inh 0.0%.
`CCN(Cc1ccccc1)C(=O)CCc1nc(C2CCCN2S(C)(=O)=O)no1` (centres undefined) gave 12-LOX inh 9.0%.
CCOC(=O)N1CCN(CC(O)COc2cc(C)ccc2C(C)C)CC1 (centres undefined) was read as DT40 TDP1 CPT -29.0%, VP16 counter 6.2%, RORg inh 35.9%, 12-LOX inh -10.2%, DT40 TDP1 no CPT 8.2µM* and ELG1 repair inh 1.6%.
Cc1ccc(OCc2nnc(SCC(=O)Nc3nccs3)n2-c2ccccc2)cc1C was read as DT40 TDP1 CPT inconclusive, VP16 counter 0.4%, RORg inh -4.0%, 12-LOX inh -0.2%, DT40 TDP1 no CPT inconclusive and ELG1 repair inh -1.1%.
For CCCCNC(=O)C1(C)CCN1Cc1cc(C)ccc1C (centres undefined) the results were DT40 TDP1 CPT 23.1µM*, 12-LOX inh 3.9% and DT40 TDP1 no CPT inconclusive.

Source: PubChem BioAssay (National Center for Advancing Translational Sciences (NCATS))
